# Experimental data published in ChEMBL document CHEMBL3433997, “St. Jude Leishmania screening dataset” (2016).
# Target: Solute carrier family 2, facilitated glucose transporter member 1 (Homo sapiens) (UniProt P11166)
# Experiment: ST_JUDE_LEISH: Cytotoxicity at 2uM final concentration against transgenic Leishmania Mexicana promastigotes LmGLUT1 that are glucose transport deficient and complemented with the human glucose transporter GLUT1. Activity is measured by DNA content using SYBR green in vitro
# Type: functional
# Chain of Solute carrier family 2, facilitated glucose transporter member 1 (Homo sapiens) (P11166 whole entry): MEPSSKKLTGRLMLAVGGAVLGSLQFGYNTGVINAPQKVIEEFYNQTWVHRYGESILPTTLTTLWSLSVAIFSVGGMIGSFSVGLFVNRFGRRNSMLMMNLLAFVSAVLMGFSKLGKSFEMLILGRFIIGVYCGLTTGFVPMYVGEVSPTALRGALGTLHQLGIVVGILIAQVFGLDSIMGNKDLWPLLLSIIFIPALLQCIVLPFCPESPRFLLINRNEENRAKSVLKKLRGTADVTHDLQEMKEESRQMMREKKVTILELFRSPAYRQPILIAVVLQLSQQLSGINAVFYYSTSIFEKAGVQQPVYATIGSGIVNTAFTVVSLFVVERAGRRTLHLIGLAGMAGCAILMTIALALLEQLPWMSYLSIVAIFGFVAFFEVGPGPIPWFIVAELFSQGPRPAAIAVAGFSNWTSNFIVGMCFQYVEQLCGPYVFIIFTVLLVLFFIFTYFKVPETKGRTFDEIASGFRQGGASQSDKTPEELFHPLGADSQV
row,SMILES,inhibition [%]
1,CCC1(CC)NC(N)=NC(=N)N1OCc1ccc(Cl)c(Cl)c1,4.32
2,CCCCc1ccc(C(=O)NC2CCN(C[C@H](O)c3ccnc4ccc(OC)cc34)CC2)cc1,66.8
3,CC1CC(C)CN(CCCNc2ccc(C(=O)Nc3ccc(C(F)(F)F)cc3)cc2[N+](=O)[O-])C1 (stereo not given),3.92
4,Cc1ccc(C)c(-n2c(SCC(=O)Nc3ccc(C(N)=O)cc3)nnc2-c2cccc(Cl)c2)c1,11.3
5,CC1CN(c2ccc(NC(=O)c3ccsc3)cc2C(=O)N2CCN(Cc3ccc(C(C)(C)C)cc3)CC2)CC(C)O1 (stereo not given),-1.24
6,N#Cc1ccc2[nH]cc(CN3CCC4(CC3)CN(CCNCc3ccccc3)C(=O)O4)c2c1,4.35
7,CN(C)CCCNc1ncnc2c1[nH]c1ccc(Br)cc12,1.44
8,CC(C)CCN(Cc1cncn1Cc1ccccc1F)C(=O)c1cncc(-c2ccccc2)c1,2.26
9,Cc1[nH]c2ccccc2c1C(=O)C(C)Sc1nnc(-c2ccccc2F)o1 (stereo not given),2.5
10,Cc1cc(N[C@@H](CC(C)C)C(=O)NC2CCCC2)nc(NCC2CCCCC2)n1,3.95
11,COc1cc(CCON2C(N)=NC(N)=NC2(C)C)cc(OC)c1OC,2.34
12,CC(C)(C)NCC(O)COc1ccc(Cl)cc1C1=NNC(=O)CC1 (stereo not given),1.53
13,CC(C)CN1CCCN(Cc2cccc(NC(=O)c3ccc(-c4ccccc4)cc3)c2)CC1,0.53
14,COc1ccc(-c2ccc(NC(=O)c3ccc(F)cc3)cc2)cc1CN1CCCN(C)CC1,6.26
15,O=C(Nc1cccc([N+](=O)[O-])c1)Nc1ccc(Cl)c(C(F)(F)F)c1,-1.69
16,CCOCCCn1c(=N)c(C(=O)NCc2ccc(OC)cc2)cc2c(=O)n3cccc(C)c3nc21,3.85
17,Nc1c(Cl)cc(C(O)CNCCCCCOCCCc2ccc3ncccc3c2)cc1Cl (stereo not given),5.88
18,COc1cc(Cc2cnc(N)nc2N)cc(OC)c1OCCNC(=O)[C@@H](N)CCC(=O)O,-0.69
19,CC1CCN(Cc2ccc(NC(=O)c3cc4ccc5cccnc5c4[nH]3)cc2)CC1,7.7
20,Oc1ccc2nc(N3CCNCC3)nc(NCCCc3ccccc3)c2c1,-0.71

row,SMILES,inhibition [%]
1,CCOC(=O)c1ccc(NC(=O)Nc2cccc(-c3cccc(-c4nc5ccccc5[nH]4)c3)c2)cc1,10.4
2,CCO[C@H]1CN[C@H](C#Cc2cc3c(Nc4ccc(OCc5cccc(F)c5)c(Cl)c4)ncnc3s2)C1,0.74
3,O=C(Nc1ccc(-c2ccccc2)cc1)Nc1cccc(OCCN2CCCC2)c1,7.09
4,CCCNCc1ccc(-c2ccc(CN(CC3CCCO3)C(=O)C3CC(=O)c4ccccc43)cc2)nc1 (stereo not given),6.13
5,O=C(Nc1cccc(-c2ccc(CN3CCC(O)CC3)cc2)c1)c1ccc(Cl)cc1,2.51
6,CC(C)(CNC(=O)C1CCN(CCOc2ccc(F)c(F)c2)CC1)c1nc(-c2ccc(Cl)c(O)c2)c(-c2ccncc2)[nH]1,4.62
7,Cc1ccccc1CNC(=O)Nc1cccc(-c2csc(NC(=N)N)n2)c1,0.55
8,COC(=O)c1ccc2nc(-c3ccc(C(=O)NC4CCN(Cc5ccccc5)CC4)s3)[nH]c2c1,6.63
9,Cc1cccc(Nc2nccc(NCC(O)c3ccc(C(F)(F)F)cc3)n2)c1 (stereo not given),10.6
10,CC(C)OC(=O)c1cccnc1SCC(=O)Nc1ccc(C(F)(F)F)cc1Cl,1.58
11,Cc1ccoc1C(=O)Nc1cccc(-c2cccc(-c3nc4ccccc4[nH]3)c2)c1,12.3
12,COc1ccc(C(=O)N[C@@H](CC(C)C)C(=O)NC2CC[C@@H](C)N(C(=O)Nc3ccc(Cl)cc3)CC2=O)cc1OCCN1CCOCC1 (stereo not given in full),2.44
13,Cc1cccc2nc(-c3cccc(-c4cccc(NC(=O)C(C)CN5CCN(C)CC5)c4)c3)[nH]c12 (stereo not given),1.94
14,COc1ccc(CCNC(=O)c2ccccc2O)cc1-c1ccc(C(C)(C)C)cc1,4.03
15,Cc1cc(NC(=O)Nc2ccc(C#N)cc2)c2ccccc2n1,1.79
16,O=C(/C=C/c1ccc(C(F)(F)F)cc1)NCCCCCN1CCN(C(=O)Nc2ccc(F)c(Cl)c2)CC1,3.33
17,CCCCCCN(CCCCCC)CC(O)c1cc(-c2ccc(Cl)cc2)nc2c(C)cc(C)cc12 (stereo not given),8.61
18,COc1ccc(NC(=O)Nc2nc3ccccc3s2)cc1N1CCN(C)CC1,7.14
19,CC(=O)N[C@H](C(=O)Nc1ccc(-c2cccc(-c3nc4cccc(C)c4[nH]3)c2)cc1)C(C)C,1.35
20,COCCOC(=O)C(=O)c1c(-c2ccccc2)c(-c2ccc(OC)c(OC)c2)c2c3cc(OC)c(OC)cc3ccn12,4.89
